Screening data from PubChem.
Shown are actives, neighbours in structure and some others; about 2.4% of the full set was active somewhere.
AmpC nodet inh: Promiscuous and Specific Inhibitors of AmpC Beta-Lactamase (assay without detergent) | hit rate 1.8% among 71,000 | P00811 | Potency, µM (doses to about 28.7 µM), for the others: at the highest dose activity change, negative = inhibition | AmpC nitrocefin hydrolysis, absorbance 480 nm, no detergent; further: % of control where 0% means no effect
Target sequence (P00811 whole entry, looked up): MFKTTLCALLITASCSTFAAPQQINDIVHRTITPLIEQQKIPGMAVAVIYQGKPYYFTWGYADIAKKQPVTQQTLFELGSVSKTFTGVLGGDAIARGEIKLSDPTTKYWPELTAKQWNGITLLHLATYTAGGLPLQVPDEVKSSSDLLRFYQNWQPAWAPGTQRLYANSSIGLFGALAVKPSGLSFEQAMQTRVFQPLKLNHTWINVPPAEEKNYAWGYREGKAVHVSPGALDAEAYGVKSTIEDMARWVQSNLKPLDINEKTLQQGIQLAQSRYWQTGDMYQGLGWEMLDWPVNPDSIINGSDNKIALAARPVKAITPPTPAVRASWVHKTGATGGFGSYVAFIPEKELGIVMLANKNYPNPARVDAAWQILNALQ
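AmpC, 20 mM phosphate pH 7.0; 15 min cpd preinc, RT; start with nitrocefin (800 uM stock); A480 kinetic read, 20 s intervals, 4 min. No-enzyme wells = negative control.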
AmpC inh det: Promiscuous and Specific Inhibitors of AmpC Beta-Lactamase (assay with detergent); P00811; Potency, µM (titrated, usually from 28.7 µM), for inactives: at the highest dose activity change, negative = inhibition; purified AmpC, nitrocefin hydrolysis with detergent; hit rate 0.09% among 71,000; AID 584, 2007; active means well fitted curve in the direction sought with a large enough effect; inconclusive means small, poorly fitted or top-dose-only effect; further: on the % scale 0 is the no-effect control and ±100 the full control effect
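E. coli AmpC (5.3 nM) in 20 mM phosphate pH 7.0 with 0.01% Triton X-100, preincubated 15 min RT with compound; nitrocefin (2 uL of 800 uM stock) hydrolysis followed by 480 nm absorbance every 20 s over 4 min.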
Prx2 Sm inh: Schistosoma Mansoni Peroxiredoxins (Prx2) | Schistosoma mansoni peroxiredoxin 2 (Prx2) | S. mansoni Prx2 activity coupled to TGR/GSH (TGR is thioredoxin glutathione reductase), NADPH fluorescence loss, qHTS | Potency, µM | hit rate 0.07% among 65,000 | AID 448, 2006
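Coupled assay in which S. mansoni TGR passes NADPH reducing equivalents via glutathione to Prx2, which reduces H2O2. Compounds were preincubated 15 min at room temperature with 25 nM TGR/50 nM Prx2 mix. Kinetic NADPH fluorescence loss (ex 365/em 450 nm) was monitored.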
Anthrax LT inh: qHTS Assay for Anthrax Lethal Toxin Internalization. Cells, anthrax lethal toxin internalization, FRET ratio (460/530). Potency, µM (doses to about 40 µM), inactives show at the top dose activity change, negative = inhibition, actives largely listed as inhibitors. hit rate 0.67% among 70,000; further: on the % scale 0 is the no-effect control and ±100 the full control effect; nearly all actives have a fitted effect of over 50% in size
* hit, by the source's call; ? = inconclusive; nt = no result given; ! = a repeat was not active; [ ] = remark or other dose. Unless noted, the call rests on the fitted dose curve. Potency means the concentration at half of the fitted maximal effect.

SMILES | AmpC nodet inh | AmpC inh det | Prx2 Sm inh | Anthrax LT inh
COc1cccc(-c2ccc3ncnc(NCc4ccc(OC)cc4OC)c3c2)c1 | 7.94µM* | 12.6µM* | >57 | ?
Cc1ccc(NC(=O)CSc2nnc(Cn3c(=O)sc4ccccc43)n2C)cc1Cl | 3.98µM*[single pt active] | 7.6% | >57 | 5.0%
Nc1ncnc2nn([C@H]3O[C@@H](CO)[C@@H](O)[C@H]3O)nc12 | 2.4%[5.75 µM] | -4.7%[5.75 µM] | >57 | -9.4%[8 µM]
Cc1ccc(OCc2nc(-c3ccccc3)no2)c(C)c1 | -10.0% | 2.5% | nt | ?
O=C(NCCN1C(=O)C2C3C=CC(C3)C2C1=O)Nc1ccccc1O (configuration not stated) | 3.98µM*[single pt active] | 14.5% | >57 | -6.1%
O=C(NCc1ccc(F)cc1)c1cc2n(n1)C(C(F)(F)F)CC(C1CC1)N2 (configuration not stated) | 3.98µM*[single pt active] | 11.1% | >57 | -2.7%
C=C1CC[C@H]2C(C)(C)[C@H](O)CC[C@]2(C)[C@@H]1COc1ccc2ccc(=O)oc2c1 | 55.8% | -3.0% | >57 | ?
Fc1cccc2sc(Nc3nnc(-c4ccccc4)o3)nc12 | 12.6µM*[single pt active] | -1.2% | >57 | -2.1%
COc1ccc(C(=O)Nc2ccc(Cl)cc2C(=O)NCc2ccco2)cc1OC | 62.2% | 6.1% | nt | 7.94µM*
Cc1cc(NC(=O)C2CCCN(S(=O)(=O)c3c(C)noc3C)C2)no1 (configuration not stated) | 3.98µM*[single pt active] | 12.9% | >57 | -4.9%
CN(c1ccccc1)S(=O)(=O)c1ccc(C(=O)Nc2nnc(-c3ccc(F)cc3)o2)cc1 | 10µM* | -7.6% | >57 | 0.0%
Cn1c(=O)c2cc(S(=O)(=O)N3CCOCC3)ccc2n(C)c1=O | -3.9% | -2.1% | >57 | 2.5%
Cc1ccc(S(=O)(=O)n2nc(C)c(Br)c2C)c(C)c1C | -7.5% | 7.9% | >57 | 12.6µM*
Cn1c(=O)oc2cc(S(=O)(=O)N3CCCC(C(=O)NCc4ccc5c(c4)OCO5)C3)ccc21 (configuration not stated) | 3.98µM*[single pt active] | 10.6% | >57 | 24.3%
CCOC(=O)C1CCCN(c2c(Nc3ccc(C)c(C)c3)c(=O)c2=O)C1 (configuration not stated) | 3.16µM*[single pt active] | 13.0% | >57 | ?
Cc1ccc(C(=O)Cn2c3c(sc2=N)CCCC3)cc1 | 47.1% | -3.1% | >57 | 15.8µM*
COc1ccccc1Nc1nc(-c2cccs2)cs1 | 7.94µM*[single pt active] | -5.2% | nt | ?
Cc1ccc2cccc(OC(=O)N(C)c3ccccc3)c2n1 | 33.4% | 3.8% | nt | 15.8µM*
COc1ccc(COC(=O)N/N=C2/C[C@@H](O)[C@@H](O)[C@@H]3[C@@H]4C(=O)N(C5CCCCC5)C(=O)[C@H]4CC[C@@H]23)cc1 | nt | nt | nt | -3.0%[8 µM]
O=C(CSc1nnc(-c2ccccc2)o1)N1CCN(c2ccccc2)CC1 | 12.6µM*[single pt active] | -4.0% | >57 | ?
CC(=O)OC[C@@H]1O[C@H](C/C=N\O[C@@H](C)c2cn([C@H]3COC[C@H]3O)nn2)C=C[C@@H]1OC(C)=O | nt | nt | nt | 2.3%[8 µM]
OCCN1CCN(C(c2cccs2)c2ccc3cccnc3c2O)CC1 (configuration not stated) | 12.6µM* | -6.5% | >57 | ?
CCOC(=O)C1CCCN(c2ncnc3c2oc2ccccc23)C1 (configuration not stated) | 69.0% | -0.7% | >57 | 6.3%
NC1=N[C@H](c2ccc(Cl)cc2)N(c2ccc(S(=O)(=O)Nc3ncccn3)cc2)C(N)=N1 | 2.6%[5.75 µM] | -1.2%[5.75 µM] | >57 | -6.8%[8 µM]
COc1cc(C)c(S(=O)(=O)NCc2ccc3c(c2)OCO3)cc1C | 3.16µM*[single pt active] | 11.1% | >57 | ?
SMILES | AmpC nodet inh | AmpC inh det | Prx2 Sm inh | Anthrax LT inh
COc1cc(-c2ccc(N=C=O)c(OC)c2)ccc1N=C=O | -5.5% | 11.1% | nt | ?
CC(C)CCSc1nnc(Cn2c(=O)sc3ccccc32)n1C | 3.98µM*[single pt active] | 13.8% | >57 | -12.6%
CCC(C)N(CCNC(=O)CC1Oc2ccccc2NC1=O)C1CCCCC1 (configuration not stated) | 3.98µM*[single pt active] | 7.2% | >57 | -19.2%
N#CC1=C2SCN(c3ccc(F)cc3)CN2C(=O)CC1c1cccc(F)c1 (configuration not stated) | 3.98µM*[single pt active] | 8.9% | >57 | -17.1%
CCOC(=O)N1CCN(c2c(NCC3CCN(Cc4cccc(C)c4)CC3)c(=O)c2=O)CC1 | 3.98µM*[single pt active] | 14.9% | >57 | 11.6%
CCCCC=O | -13.0% | 8.8% | nt | 8.5%
Cc1cc(C(=O)CSc2nnnn2-c2ccc(O)cc2)c(C)n1Cc1ccc2c(c1)OCO2 | 12.6µM* | -4.5% | >57 | ?
NC(=O)C1=CN([C@@H]2O[C@@H](COP(=O)(O)OP(=O)(O)OC[C@@H]3O[C@H](n4cnc5c(N)ncnc54)[C@@H](OP(=O)(O)O)[C@@H]3O)[C@H](O)[C@@H]2O)C=CC1 | 9.4% | 18.9% | >57 | 2.1%
O=C(c1ccc(COc2ccc(Cl)cc2)o1)N1CCN(Cc2ccc3c(c2)OCO3)CC1 | 91.4% | -5.7% | nt | -22.4%
C[C@@H](CN1CCC(Cc2ccccc2)CC1)[C@H](O)c1ccc(O)cc1 | -10.8% | -1.3% | >57 | 11.7%
CC[C@H](C)C(=O)O[C@@H]1CCC=C2C=C[C@H](C)[C@@H](CC[C@H]3C[C@@H](O)CC(=O)O3)[C@H]21 | 127.5% | -1.4% | >57 | 6.1%
CCOC(=O)C1CCCN(c2c(NCCCN(C)Cc3ccccc3)c(=O)c2=O)C1 (configuration not stated) | -4.0% | -2.7% | >57 | -11.3%
COC(=O)c1ccccc1NC1c2ccccc2C(=O)N1c1cccnc1 (configuration not stated) | 3.98µM*[single pt active] | 7.9% | >57 | -9.5%
C[C@@H]1CC[C@@]2(OC1)O[C@H]1[C@@H](O)[C@H]3[C@@H]4CC[C@H]5C[C@@H](O[C@@H]6O[C@H](CO)[C@H](O[C@@H]7O[C@H](CO)[C@@H](O)[C@H](O[C@@H]8OC[C@@H](O)[C@H](O)[C@H]8O)[C@H]7O[C@@H]7O[C@H](CO)[C@@H](O)[C@H](O[C@@H]8O[C@H](CO)[C@@H](O)[C@H](O)[C@H]8O)[C@H]7O)[C@H](O)[C@H]6O)[C@H](O)C[C@]5(C)[C@H]4CC[C@]3(C)[C@H]1[C@@H]2C | 143.1% | 8.0% | nt | ?
COc1ccc(CNC(=O)Cc2nn(C)c(=O)c3ccccc23)cc1 | 3.4% | -1.6% | >57 | -8.6%
CCCCC/C=C\C[C@H](O)/C=C\c1cccc(C[C@H](O)CCCCO)n1 | 137.3% | 6.8% | >57 | ?
CCOC(=O)N1CCN(C(=O)c2sc3nc(-c4ccc(F)cc4)cn3c2C)CC1 | 118.7% | -3.9% | >57 | 0.0%
Cc1ccc(Cn2ccc(NC(=O)c3cc(CC(C)C)on3)n2)cc1 | 3.98µM*[single pt active] | 7.9% | >57 | ?
COc1ccc(S(=O)(=O)Cc2ccc(C(=O)N3CCC(C(N)=O)CC3)o2)cc1 | 5.7% | 5.5% | >57 | 8.7%
O=C(Nc1ccc2snnc2c1)N1CCSCC1 | -13.1% | 6.0% | nt | -4.2%
COc1c2ccoc2nc2c(OC)c(OC[C@H](O)C(C)(C)O)ccc12 | 8.6% | -4.2% | >57 | 12.6µM*!
CN1CC=C(c2c[nH]c3ccccc23)CC1 | 3.98µM*[single pt active] | 10.8% | >57 | -12.9%
C[C@H]1CC[C@]2(NC1)O[C@@H]1C[C@@H]3[C@@H]4CC=C5C[C@H](O)CC[C@@]5(C)[C@H]4CC[C@@]3(C)[C@H]1[C@@H]2C | -0.5% | -0.3% | >57 | 18.3%
O=C(Nc1cccc(-c2cn3cccnc3n2)c1)c1ccc(Br)o1 | -2.5% | -3.9% | >57 | -24.8%
CC1(C)S[C@@H]2[C@H](NC(=O)[C@@H](N)c3ccccc3)C(=O)N2[C@H]1C(=O)O[C@H]1OC(=O)c2ccccc21 | 0.0398µM* | ? | >57 | -7.0%[3.58 µM]
